LDHA inh – LDHA (human) enzyme inhibition | purified LDHA, NADH/diaphorase-resazurin fluorescence; active compounds read low | 0.15% of 480,000 active | P00338 | AID 1347041 | activity change, % (values are at about 110 or 230 µM); in the data active = activity change below about -30%; inconclusive = mostly about -25% to -30%
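Resorufin fluorescence (ex540/em590), read at 0 and 20 min after diaphorase/resazurin addition, reports the NADH left after a 5 min room-temperature reaction of 2 nM human LDH5 with 0.06 mM NADH and 0.2 mM pyruvate.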
PI5P4Ka inh – inhibitors of human PI5P4K alpha | PI5P4Kalpha enzyme, ADP-Glo luminescence, 60 min; active compounds read low | 1.2% of 330,000 active | max response, % | AID 652105; active = max response of -50% or lower; inconclusive = between -30% and -50%; inactive = -30% or higher; also: value at the top dose of about 77 µM
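qHTS, 1536-well: enzyme/substrate mix, compound by pin tool, 5 microM ATP final; RT 60 min; ADP-Glo reagents 1 (45 min) then 2 (30 min); luminescence.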
D3 ag – activates the human D3 dopamine receptor. max activation, %. AID 652048. P35462. 0.58% of 410,000 active. D3R DiscoveRx beta-arrestin cells, luminescence, 90 min; in the data active = max activation above about 30%
Target sequence (P35462 whole entry, looked up): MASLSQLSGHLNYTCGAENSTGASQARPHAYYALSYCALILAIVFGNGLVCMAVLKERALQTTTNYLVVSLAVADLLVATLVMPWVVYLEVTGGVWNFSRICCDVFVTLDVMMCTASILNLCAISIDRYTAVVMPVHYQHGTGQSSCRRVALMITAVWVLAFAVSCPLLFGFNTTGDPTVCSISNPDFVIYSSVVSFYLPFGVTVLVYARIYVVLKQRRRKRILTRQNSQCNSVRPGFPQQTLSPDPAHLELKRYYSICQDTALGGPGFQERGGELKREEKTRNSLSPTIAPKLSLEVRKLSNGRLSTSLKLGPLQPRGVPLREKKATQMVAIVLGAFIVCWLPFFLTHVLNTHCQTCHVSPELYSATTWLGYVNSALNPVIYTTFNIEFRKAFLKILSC
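Cells at 1500/well, incubated overnight, then treated with pinned compounds (dopamine as control) for 90 min at 37 degrees C. DiscoveRx reagent added for 30 - 60 minutes at room temperature; luminescence read.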
PI4K2A block – blocks human PI4K2A kinase activity; Q9BTU6; purified PI4K2A, ADP-Glo luminescence, 1 h; active compounds read low; 0.13% of 420,000 active; AID 1346378; activity change, negative = inhibition, % at 76.9 µM; in the data active = activity change below about -50%; inconclusive = mostly about -30% to -49%
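PI4K2A activity was measured by ADP-Glo luminescence: enzyme (4 ug/mL stock) and phosphatidylinositol (1.2 mM stock) in Tris pH 7.5/MgCl2/EGTA/Triton X-100 buffer were reacted with ATP (300 microM stock) for one hour at ambient temperature.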
D3 antag – blocks the human D3 dopamine receptor; P35462; D3R cells, DiscoveRx beta-arrestin luminescence, antagonist mode; active compounds read low; max response, negative = inhibition, %; 2.5% of 360,000 active; in the data active = max response below about -50%; inconclusive = no clear call, values can overlap the other calls
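Cells expressing the human receptor were seeded at 1500 cells/well, incubated overnight at 37 degrees C in 5% CO2, then exposed to library compounds with dopamine controls for 90 minutes at 37 degrees C before luminescent detection.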
Hits are given with their value; i = inactive; ? = inconclusive; nt = not tested or not shown; ! = a repeat was not active. Shown are actives, neighbours in structure and some others; about 3.3% of the full set was active somewhere.

SMILES	LDHA inh	PI5P4Ka inh	D3 ag	PI4K2A block	D3 antag
NS(=O)(=O)c1ccc(N=Nc2c(=O)[nH]n3c(=O)c4c([nH]c23)CCCC4)cc1	i	-62	i	i	i
O=[N+]([O-])c1ccc(N/N=C/c2sc(N3CCOCC3)nc2-c2ccccc2)c(S(=O)(=O)Nc2ccc(Cl)cc2)c1	i	i	i	i	-70
CSc1nsc2nc(=O)c(/C=C3\C=Nc4ccccc43)c(N)n12	i	-56	i	i	i
CCn1c(=O)c(C(=O)NCCN2CCCCC2)c(O)c2ccccc21	i	i	i	i	-93
Nc1cc(C(=O)OCC(=O)c2ccc(CC(=O)N3CCOCC3)s2)ccc1Cl	i	-52	i	i	i
C=CCN(c1ccccc1)S(=O)(=O)c1cccc(C(=O)NCC(c2ccc(OC)cc2)N2CCCCC2)c1 (stereo not given)	i	i	i	i	?
CC1=Nc2cc(Cl)ccc2Oc2ccccc21	i	i	i	i	i
Cc1cccc(-c2nc(C#N)c(N3CCOCC3)o2)c1	-31	nt	nt	nt	nt
O=C(/C=C\c1ccccc1)Oc1cccc2cccnc12	i	i	i	i	-59
Clc1ccc2c(c1)C(N1CCNCC1)=Nc1ccccc1O2	i	i	i	i	-117.4
CCN(CC)CCN(C(=O)c1ccc2c(c1)CCCC2)c1nc2c(C)cccc2s1	i	i	i	i	-51.4
CCNC(=O)/C(C#N)=C/c1c(N2CCN(c3ccccc3)CC2)nc2c(C)cccn2c1=O	i	i	i	i	-69
Nc1ccc(C(=O)N/N=C\c2cc(N=Nc3cccc4ccccc34)ccc2O)cc1	i	i	i	i	-94.9
c1ccc(CCCCN2CCN=C2Nc2ccccc2)cc1	i	i	i	i	i
COc1cccc(Nc2nc3cc(OC)ccc3nc2NS(=O)(=O)c2ccc(Cl)cc2)c1	i	nt	nt	nt	nt
CN1CCN(C(=S)C(=O)Nc2ccc(Br)cc2)CC1	i	-56	i	i	i
COc1cccc(-c2cc(C(=O)Nc3ccn(Cc4ccc(C)cc4)n3)no2)c1	i	i	34.6!	i	i
CN1CCC(Oc2ccccc2Sc2ccccc2)CC1	?	i	i	i	-63
Cc1[nH]c2ccccc2c(=O)c1CN(C)Cc1ccccc1	i	i	i	i	-63
CCN(CCCNC(=O)c1cc2c(-c3cccc(OC)c3)nn(C)c2s1)Cc1ccccc1	i	i	i	i	-53.9
C[C@H](C[C@H](O)[C@H]1OC1(C)C)C1=C2C[C@H](O)C3[C@@]4(C)CCC(=O)C(C)(C)C4CC[C@]3(C)[C@@]2(C)CC1 (stereo not given in full)	i	i	i	i	i
CC(C)C(NC(=O)c1ccccc1Cl)c1nc(-c2cccnc2)no1 (stereo not given)	i	nt	nt	nt	nt
N#C/C(=C/c1ccccc1)C(=O)NCc1ccccc1	i	i	i	i	i
O=[N+]([O-])c1ccc(C(O)CN2CCOCC2)cc1 (stereo not given)	i	i	i	i	i
CC1=CC(=O)C(C2CCCCC2)=C/C1=N\OS(=O)(=O)c1ccccc1	nt	nt	nt	i	nt
SMILES	LDHA inh	PI5P4Ka inh	D3 ag	PI4K2A block	D3 antag
Cc1cccc(C)c1OCC(O)CN1CCc2ccccc2C1 (stereo not given)	i	i	i	i	-67
Cn1c(=O)n(C)c2cc(Sc3ccccc3Cl)c(NS(C)(=O)=O)cc21	i	nt	nt	nt	nt
CCOC(=O)C1(CCOC)CCN(Cc2nc(-c3cccs3)oc2C)CC1	i	i	i	i	?
COc1cc(/C=C2\C(=N)N3N=C(S(C)(=O)=O)SC3=NC2=O)ccc1OCCOc1ccccc1C	i	-56.6	i	i	i
O=C(c1ccc2c(c1)OCO2)C1CCCN(Cc2ccccc2OC(F)F)C1 (stereo not given)	i	i	i	i	-62.5
Cc1c(-c2ccccc2)oc2c(C(=O)N3CCN(CCC(C)C)CC3)cccc2c1=O	i	nt	nt	nt	nt
OC(COc1c(F)cc(Br)cc1F)CN1CCc2ccccc2C1 (stereo not given)	i	i	i	i	-111
COc1cc(/C=N/n2c(-c3ccccc3)n[nH]c2=S)ccc1O	i	i	i	i	i
O=C(Cn1c(=O)n(CCc2ccccc2)c(=O)c2sccc21)c1ccccc1	i	nt	nt	nt	nt
O=C(NC1CCCCC1)c1cnn2c1NC(=C1CC1)C=C2C(F)F	i	nt	nt	nt	nt
CC(C)(C)c1cc(C(c2cccs2)c2c[nH]c3ccccc23)cc(C(C)(C)C)c1O (stereo not given)	i	nt	nt	nt	nt
O=C(N/N=C/C(Cl)=C/c1ccc([N+](=O)[O-])cc1)C(=O)Nc1ccccc1C(=O)O	i	-50.2	i	i	i
Cc1csc(NC(=O)c2[nH]c3c(c2C)C(=O)CCC3)n1	i	nt	nt	nt	nt
Cc1cccc2c(=O)c(-c3ccccc3)c(NC(=O)CC(C)C)oc12	i	nt	nt	nt	nt
